For 83 compounds, inhibition results are on record in PubChem BioAssay AID651821 (The Scripps Research Institute Molecular Screening Center, 2012).

Among all 370,000 compounds or so, about 4,700 (1.3%) were called active. The list comes from a sample in which actives are over-represented; it also holds similar structures and randomly drawn compounds. Unmarked numbers belong to inactive results.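 How the source made its calls: active means inhibition above the plate cutoff, the mean of all test compounds on that plate plus 3 SD (cut at about 35% in these data); inactive means the rest.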

This experiment is described as follows: small molecules binding CAG repeat RNA – biochemical, fluorescence, primary screen (AID 651821).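 Further: 0% = DMSO alone and 100% = 100 µM mitoxantrone as full dye displacement; higher means more dye released from RNA so lower well fluorescence.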 To be noted: r(CAG) RNA repeat, TO-PRO-1 dye displacement fluorescence; at 3 µM; hits give high values.
In the case of `CCOC(=O)C1=C(O)/C(=C/c2cc(C)n(-c3ccccc3)c2C)N=C1C`, the inhibition (commonly the relative decrease from the control value, in per cent) is 8.38%. On to `CN(Cc1ccc2nsnc2c1)Cc1nc(Cc2cccc(F)c2)no1`, for which the inhibition is -4.71%.

Regarding `CCN1N=C(c2ccccc2)CCC1=O`, the inhibition was -0.41%. Under `CC(=O)N1C[C@@H](CO)[C@@H](N(C)C(=O)C(C)(C)C)C[C@H]1c1ccccc1Br` stands -1.82%. With `O=C(N[C@@H](Cc1c[nH]c2ccccc12)C(=O)O)OCC1c2ccccc2-c2ccccc21`, the inhibition is 59.4% (active). For `COc1ccc(-c2cc(=O)oc3cc(OC(C)C(=O)NCC4CCC(C(=O)O)CC4)ccc23)cc1` (stereo not drawn), the inhibition was 8.77%. As for `CCn1cc(C(=O)NCC2COc3ccccc3O2)c2cc(OC)c(OC)cc2c1=O` (stereo not drawn), the inhibition is 53.3% (active).

Take `COC(=O)Nc1ccc(S(=O)(=O)Nc2cc(OC)nc(OC)n2)cc1`: the inhibition is 1.9%. For the compound `CC1(C(=O)NS(=O)(=O)c2ccccc2)CCN1C(=O)C/C=C/c1ccccc1` (stereo not drawn), the inhibition was 7.12%.

As for `CCOC(=O)c1c(NC(=O)CN2C(=O)NC3(CCC(C)CC3)C2=O)sc(C)c1CC` (stereo not drawn), the inhibition was -14%.

In the case of `O=C(NC1CCCCN(Cc2cccc(C(F)(F)F)c2)C1=O)c1ccccc1I` (stereo not drawn), the inhibition was -0.65%. In the case of `CC(CCN1CCC(C(O)(c2ccccc2)c2ccccc2)CC1)Oc1ccc(Cl)cc1` (stereo not drawn), the inhibition was 1.34%. Consider `CC(Oc1ccc2c(-c3ccccc3)cc(=O)oc2c1)C(=O)NC(Cc1c[nH]c2ccccc12)C(=O)O` (stereo not drawn), for which the inhibition is 42.8% (active). In the case of `Cc1ccc(-c2nc(C3CCCN(S(=O)(=O)c4ccc(Br)s4)C3)no2)cc1` (stereo not drawn), the inhibition was 5.63%. For the compound `COc1ccc(Cl)cc1C=CC=NNC(=O)c1ccncc1`, the inhibition was 1.27%. With `CCOC(=O)C[C@H]1c2ccc(C(F)(F)F)cc2S(=O)(=O)N1c1ccccc1`, the inhibition is 4.3%. For the compound `CCc1ccc(C2=CC(=O)CC(C)(C)C2=O)cc1`, the inhibition is 3.63%. Turning to `O=C(CSCc1ccc([N+](=O)[O-])cc1)Nc1cccc(C(=O)Nc2ccccc2C(=O)O)c1`, the inhibition is 67.2% (active). Turning to `Cc1ccccc1S(=O)(=O)NC(=O)C1(C)CCN1C(=O)Cc1ccc(Cl)cc1Cl` (stereo not drawn), the inhibition was 32.5%.

Turning to `Cc1ccc(C(=O)/C=C/Nc2ccc(S(=O)(=O)Nc3onc(C)c3C)cc2)cc1`, the inhibition is 48.3% (active).

On to `COc1ccc(S(=O)(=O)/N=C2\C=C(NS(=O)(=O)c3ccccc3)C(=O)c3ccccc32)cc1`, for which the inhibition is 63.6% (active). Under `CCCCCCC(=O)Nc1nc(C)c(-c2csc(Nc3cc(Cl)ccc3OC)n2)s1` stands 41.8% (active). Under `Cc1cc(NCCc2c[nH]c3ccccc23)ccc1Oc1cccnc1` stands 7.17%.

With `O=C(/C=C/c1cc2c(cc1Br)OCO2)NCc1ccc(Cl)cc1`, the inhibition was 0.75%. Under `COc1ccccc1CCNC(=O)C1CCN(c2nc(C)cc(C)n2)CC1` stands -2.28%. In the case of `COc1ccccc1C1CC(=O)n2c(nc(-c3ccccc3)c2-c2ccccc2)S1` (stereo not drawn), the inhibition was 9.44%. On to `COC(=O)Cc1csc(/N=C/c2c(O)n(-c3cccc(C(F)(F)F)c3)c(=O)c3ccccc23)n1`, for which the inhibition was -0.9%. Take `O=C(CC(O)(C(F)(F)F)C(F)(F)F)Nc1ccc(Cl)c(Cl)c1`: the inhibition was 4.89%.

As for `COc1ccccc1Cc1c(-c2ccc(F)cc2)nc2ccc(C)cn12`, the inhibition is 6.12%. Turning to `CCCCN(C(C)=O)c1ccc2c(c1)C1CC2CCN1Cc1ccccc1` (stereo not drawn), the inhibition was -3.96%. In the case of `CC1CCN(c2ccc(C(=O)O)cc2NS(=O)(=O)c2ccc(Br)s2)CC1`, the inhibition is 33%.

For `COc1ccc(/C=C2\CC3(OC(C)=O)CCCN2C3)cc1` (stereo not drawn), the inhibition was -0.3%. On to `Nc1[nH]c(C(=O)c2ccccc2)c(-c2ccc(Cl)cc2Cl)c1C(=O)c1ccccc1`, for which the inhibition is 5.66%. Regarding `CCOC(=O)C1CSCCS(=O)(=O)N1Cc1ccc(Cl)cc1` (stereo not drawn), the inhibition is 1.28%. On to `COC(=O)C1CN(CC(C)C)CCS(=O)(=O)N1Cc1ccc(F)cc1` (stereo not drawn), for which the inhibition was -0.73%.

Regarding `CN(CCc1ccccc1)C(=O)Cn1nc(-c2ccccc2)ccc1=O`, the inhibition was -2.33%. `N#Cc1c(NC(=O)C2CC(Cl)=CCC2C(=O)O)sc2c1CCCCC2` (stereo not drawn): the inhibition was 42.8% (active). In the case of `Cc1ccsc1-c1cc(C(=O)O)c2c(ccc3ccccc32)n1`, the inhibition is 9.82%. Take `CCn1c(SCC(=O)N/N=C/c2ccccc2OCC(=O)O)nnc1-c1ccc(C(C)(C)C)cc1`: the inhibition was 18.1%. Take `CCOC(=O)C1C(C)C(C(C)(C)C)N(S(=O)(=O)c2ccc(C)cc2)C1c1ccccc1` (stereo not drawn): the inhibition was 1.44%. For the compound `COc1ccc(S(=O)(=O)NCCc2c[nH]c3ccccc23)cc1OC`, the inhibition is 35.2% (active). For the compound `CCc1nn(CCCC(=O)NC(C)c2ccccc2)c(=O)c2cc3occc3n12` (stereo not drawn), the inhibition was -1.26%. Under `Cc1ccccc1OS(=O)(=O)c1cccc([N+](=O)[O-])c1` stands 0.69%. `O=C1OC(NC(=O)c2ccccc2)C(N2CCOCC2)=C1Cl` (stereo not drawn): the inhibition was -0.63%. Regarding `COc1ccc(Cn2c(O)c(/C=C3/C=CC=N3)c(=O)[nH]c2=O)cc1`, the inhibition was 4.64%. For the compound `CCN(CC(=O)Nc1cc(Cl)ccc1C)C(=O)Cn1c(=O)cnc2ccccc21`, the inhibition is -5.99%. For `COc1cc(OC)c(S(=O)(=O)Nc2ccccc2C(=O)O)cc1S(=O)(=O)Nc1ccccc1C(=O)O`, the inhibition was 63.4% (active). In the case of `CCOc1ccc(/C=C/C(=O)N(CC)CC(=O)NCc2cccs2)cc1OC` it was -8.5%; in that of `O=C(COC(=O)CCCN1C(=O)c2cccc3cccc(c23)C1=O)NC1CCS(=O)(=O)C1` (stereo not drawn), -0.32%. In the case of `COc1ccccc1C(=O)N1O[C@]23C=C[C@]14C[C@@H](O)CC[C@]4(C)C2CC[C@]1(C)[C@@H]([C@H](C)/C=C/[C@H](C)C(C)C)CC[C@H]13` (stereo partly drawn) it was 4.71%. In the case of `CC(=O)Oc1c(C(=O)c2nnc(C)o2)c(=O)n(Cc2ccccc2)c2ccccc12`, the inhibition was 2.47%. For `O=C(COC(=O)c1ccc(Oc2ccccc2)cc1)Nc1nnc(-c2ccccc2)o1`, the inhibition was 39.7% (active).

On to `COC(=O)c1cc(S(=O)(=O)N2CCN(C(=O)C3CCCO3)CC2)cn1C` (stereo not drawn), for which the inhibition was 1.73%. In the case of `COc1ccc(Cc2nnc(SCC(=O)Nc3ccc(C)c(Cl)c3)[nH]c2=O)cc1` it was 70.4% (active); in that of `Cc1c(Cl)cccc1NC(=O)CC1SC(=NCC2CCCO2)NC1=O` (stereo not drawn), -0.81%; in that of `COC(=O)C1CN(CCc2ccccc2)CCS(=O)(=O)N1Cc1ccc(F)cc1` (stereo not drawn), 5.69%.

`CCc1nnc(NS(=O)(=O)c2ccc(NC(=S)NC(=O)/C=C/c3cccs3)cc2)s1`: the inhibition is 83.9% (active). Take `CCCNC(=O)Nc1ccc2c(c1)C(=O)N(C)[C@H]1CC[C@H](CC(=O)NCC3CCCCC3)O[C@@H]1CO2`: the inhibition was 2.13%.

As for `O=C(Nc1ccccc1C(=O)O)c1ccc(N2C(=O)C3CC=CCC3C2=O)cc1` (stereo not drawn), the inhibition was 13.8%. Take `CCn1cc(/C=C(\NC(=O)c2ccc(C)cc2)C(=O)NCCN2CCOCC2)c2ccccc21`: the inhibition is -0.63%.

As to `CN(C)[C@H]1CCN(c2cccc3c2S(=O)(=O)N2CC[C@H](C2)O3)C1`, the inhibition is 1.39%. Consider `O=C(NC(=S)Nc1ncccn1)c1ccccc1Br`, for which the inhibition was -2.07%. For the compound `O=C(NC1CCCCC1)C(c1cc2ccccc2o1)n1c(=O)c(-c2ccco2)nc2ccccc21` (stereo not drawn), the inhibition was 24.4%. Under `CN1[C@H](Cc2ccccc2)COc2cccc(N3CCSCC3)c2S1(=O)=O` stands 4.7%; under `CC(Oc1ccccc1[N+](=O)[O-])C(=O)N/N=C/c1ccoc1` (stereo not drawn), 6.95%; under `Cc1ccc(NC(=O)CSc2nc(CSc3ccc(C)cc3)cc(=O)[nH]2)cc1`, 45.1% (active).

Turning to `CCc1nnc(NC(=O)CSc2nnnn2-c2cccc(C(C)=O)c2)s1`, the inhibition was -0.71%.

`O=S1(=O)c2c(cccc2N2CCSCC2)Oc2ccccc2CN1Cc1cn(Cc2ccc(F)cc2)nn1`: the inhibition was 8.25%. Under `Cc1ccc(F)c(S(=O)(=O)NC(=O)C2(C)CCN2C(=O)CCc2cccs2)c1` (stereo not drawn) stands 3.47%; under `O=C(c1cn(-c2ccccc2)nc1-c1cccnc1)N1CCN(S(=O)(=O)c2ccccc2F)CC1`, 3.83%; under `O=C(c1cc(-c2ccco2)nc2ccccc12)N(Cc1nnc(-c2ccc(Cl)cc2)o1)C1CC1`, 8.3%.

As to `N#Cc1cccc(C(=O)NCC2CCN(C(=O)C(=O)c3cc4ccccc4o3)CC2)c1`, the inhibition is 2.89%.

Turning to `CN1CCc2ccccc2C1Cc1ccccc1NC(=O)c1sc2ccccc2c1Cl` (stereo not drawn), the inhibition is -0.7%.

Take `Cc1ccc(S(=O)(=O)Nc2nc3ccccc3s2)cc1[N+](=O)[O-]`: the inhibition is 45% (active).

As to `COc1cccc(-c2nn(-c3ccccc3)cc2/C=C(\C#N)C(=O)NCCCn2ccnc2)c1`, the inhibition was 4.33%. For the compound `CNS(=O)(=O)c1ccc(NC(=O)C2CC(=O)N(c3ccc(Cl)cc3)C2)cc1` (stereo not drawn), the inhibition is 6.47%.

With `Nn1c(SCC(=O)Nc2ccc(S(N)(=O)=O)cc2)nnc1-c1n[nH]c2c1CCC2`, the inhibition was 3.81%. On to `O=C(COc1ccc([N+](=O)[O-])cc1)Nc1cccc(C(=O)Nc2ccccc2C(=O)O)c1`, for which the inhibition was 77.5% (active). On to `O=C(Nc1ccc(S(=O)(=O)N2CCOCC2)cc1)c1ccc2ncsc2c1`, for which the inhibition was 5.29%. Take `O=C(CSc1nc2ccccc2s1)N=Nc1c(O)[nH]c2ccccc12`: the inhibition was 10.6%.

Regarding `Cc1oc2c(C)c3oc(=O)c(CC(=O)N[C@@H](CC(C)C)C(=O)N[C@@H](Cc4ccccc4)C(=O)O)c(C)c3cc2c1C`, the inhibition is 15.8%. As to `COC1=C[C@H](C(=O)NCCNC(C)=O)[C@H](C)[C@@H](c2ccccc2)CC1=O`, the inhibition was 7.1%. On to `Cc1ccc(Cn2cc(CN3[C@@H](CC(C)C)COc4ccc(Cl)cc4S3(=O)=O)nn2)cc1`, for which the inhibition was 2.98%.
